# Data from PubChem BioAssay AID624202 (National Center for Advancing Translational Sciences (NCATS), 2012).
# Among all 380,000 compounds or so, about 4,000 (1.1%) were called active. Another 3% or so got no clear call; they are omitted. The sample holds actives, similar compounds and a random draw of the others, so the mix is not that of the screen. Values without a mark were called inactive. Calls come from the whole dose curve; as a rule, active = well fitted activation curve with a large enough effect; inconclusive = small, poorly fitted or top-dose-only effect; inactive = no such curve, though single readings can be large or run the other way.
# Experiment: qHTS Assay to Identify Small Molecule Activators of BRCA1 Expression; note: nearly all actives have a fitted effect of over 80% in size
# Conditions: MCF7-BRCA1-FFLuc reporter, luminescence, 48 h; series mostly up to 46.1 µM; activation: at the top concentration
# Summary of the method: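 MCF7-BRCA1-FFLuc, 2000 cells/well; 2 h attach, 37 °C/5% CO2; compound 48 h; luciferase substrate 15 min; luminescence end-point. Norm. to genistein 10 microM max activation and DMSO; concentration-response curves fitted.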
# Potency is the fitted concentration of half-maximal effect.
SMILES,activation,Potency
CCN(CC)S(=O)(=O)c1ccc2c(c1)nc(CN(C)C(=O)Nc1ccc(Cl)cc1)n2C,2.05%,
O=C(c1[nH]ncc1-c1ccc(Cl)cc1)C1CO1 (configuration not stated),-20%,
Cc1ccc(C)c(C(C)NC(=O)C2CCCO2)c1 (configuration not stated),-7.33%,
CCc1nn(CC(=O)NCC(C)c2ccccc2)c(=O)c2cc3occc3n12 (configuration not stated),10.8%,
COc1ccccc1N1CCN(c2ncnc3onc(-c4ccc(F)cc4)c23)CC1,-0.976%,
COc1ccc2cc(-c3nc(Cl)c4c5c(sc4n3)CC(C)CC5)c(=O)oc2c1 (configuration not stated),29.2%,
Nc1ccc(N=Nc2ccccc2Cl)c(N)n1,,3.55 µM (active)
Cc1oc2ncn(CC(C)C)c(=O)c2c1C(=O)N1CCN(c2ccccc2F)CC1,0%,
COc1cccc(/C(C)=N/Nc2ncc(Cl)cc2Cl)c1,,10 µM (active)
COC(=O)c1ccccc1NC(=O)Cn1c(=O)cc(C)c2c(C)nn(-c3cccc(Cl)c3C)c21,4.63%,
COc1ccc(Cn2c(=O)n(-c3ccccc3C)c(=O)c3c4c(sc32)CN(C(C)=O)CC4)cc1,-6.11%,
CN(Cc1ccccc1)c1ccc(/C=C/c2ccnc3ccccc23)cc1,-21.5%,
CN(CCOc1ccccc1)C(=O)c1cc(COc2c(F)cccc2F)on1,0%,
O=C(CN1CCCCCC1)Nc1ccc(Br)cc1Br,,5.62 µM (active)
O=C(Nc1cnn(Cc2ccc(Cl)cc2)c1)C1CCCC1,7.68%,
O=C(NCCc1ccccc1)Oc1ccc(Cl)cc1,,12.6 µM (active)
CC1(C)CC(=O)c2cc(C(=O)NCc3ccccc3)c(=O)[nH]c2C1,0%,
Cn1c(=O)c2sccc2n2c(CCC(=O)NCc3ccccc3Cl)nnc12,0.707%,
Cc1ccccc1CN1CCC(CNC(=O)c2c(C)oc3ncnc(N4CCCCC4)c23)CC1,0%,
CC(C)c1ccc(NC(=O)Cn2ncc3ccccc32)cc1,,10 µM (active)
Cc1ccc(C(=O)O/N=C(\N)c2ccccn2)cc1Cl,-57.3%,
CCCNC(=O)c1c(Cl)cnn1-c1ccc(C)cc1,,10 µM (active)

SMILES,activation,Potency
COC(=O)c1sccc1N/N=C(\C)c1ccc(F)c(Cl)c1,-102%,
Cc1nc2c(-c3ccccc3)c(C)nn2c(C)c1CCC(=O)NCCc1ccccc1,-22.8%,
O=[N+]([O-])c1c(NCCO)cc(Sc2nc3ccccc3s2)c2nonc12,-56.6%,
COc1cc(OC)c(/C=C/c2ccnc3ccccc23)c(OC)c1,-43.7%,
CCc1ccccc1NC(=O)Cn1c(=O)n(CC2CCC(C(=O)NCCc3ccccc3)CC2)c(=O)c2ccccc21 (configuration not stated),5.1%,
Cc1ccccc1-n1c(C)cc(/C=N/NC(=O)c2ccc(CN3CCOCC3)cc2)c1C,-10.3%,
CCN(CCCNC(=O)c1cc2cc3cc(OC)ccc3nc2s1)c1ccccc1,8.15%,
O=C(NC(Cc1c[nH]c2ccccc12)C(=O)N/N=C/c1ccc(Br)cc1)c1cccs1 (configuration not stated),-83.7%,
COc1cc2[nH]c(O)c(C=O)c2cc1OC,1.23%,
CCn1c(CNC(=O)C23CC4CC(CC(C4)C2)C3)nnc1SCC(=O)Nc1ccc(OC)cc1,22%,
Fc1ccc(COc2ccc(-c3nnco3)cc2)cc1,,11.2 µM (active)
COc1ccc(S(=O)(=O)NCc2cccn2Cc2cccc(C)c2)cc1Cl,9.1%,
COc1ccc2[nH]c3c(c2c1)CCN(C(=O)CCC1CCCC1)C3c1ccc(F)cc1 (configuration not stated),-14.9%,
CCc1nc2onc(C)c2c(=O)n1CC(=O)O,0.973%,
CCOc1ccc(CCNC(=O)c2csc3c2CCCCC3)cc1,-1.32%,
O=C(O)c1ccccc1CSc1nc2ccccc2s1,,5.62 µM (active)
Cc1ccc(-c2noc(-c3ccccc3C(=O)NCC3CCCO3)n2)cc1 (configuration not stated),10.2%,
Cc1cc(C(=O)COc2ccc(Br)cc2F)c(C)n1C1CC1,45.1%,
Fc1cccc(Cc2c(-c3ccc(Cl)cc3)nc3ccc(Cl)cn23)c1,18%,
CSc1cccc(NC(=O)CN2C(=O)CCc3cc(S(=O)(=O)N4CCCCC4)ccc32)c1,-12.1%,
O=C(Nc1ccc2ccccc2c1)Nc1ccc2snnc2c1,-70.4%,
Cc1cc(C(=O)Nc2nnc(C3CC3)s2)c(C)s1,,3.55 µM (active)

SMILES,activation,Potency
CCCc1ccc(OCc2ccc(C(=O)N/N=C/c3cccc([N+](=O)[O-])c3)o2)c(OC)c1,-53.3%,
Cc1cc(C)cc(NC(=O)Cn2c(=O)c3ccccc3n3nncc23)c1,7.25%,
CC1CCN(c2ccc(C(=O)Nc3nnc(C4CC4)s3)cc2[N+](=O)[O-])CC1,13.3%,
CC1(C)CCc2cc(S(=O)(=O)N3CCN(c4nc(-c5cccs5)nc5ccccc45)CC3)ccc2O1,13.7%,
CCOC(=O)CSc1nnc(CNc2ccc(F)cc2)o1,-0.722%,
COc1ccc(Cl)cc1NC(=O)Cn1c(=O)c2ccccc2n2nncc12,1.86%,
COc1ccccc1C(=O)OCc1cc(=O)n2nc(-c3cccs3)sc2n1,-16.9%,
O=C1CC(c2ccccc2)CC2=C1C(c1ccco1)n1nc(C(F)(F)F)nc1N2 (configuration not stated),0%,
CSc1nc2ccc(NC(=O)c3c(F)cccc3F)cc2s1,,5.62 µM (active)
CCCCCn1c(=O)[nH]c2cc(C(=O)NCCN(C)CCCC)ccc2c1=O,-3.6%,
Cc1ccc(-c2nnc(CN3CCN(C)CC3)o2)cc1,-2.44%,
Cc1cc(C)cc(NC(=O)NC2CCCCCCC2)c1,32.7%,
O=C(Cn1nc(CNc2ccc(Cl)cc2)[n+]2c1CCCCC2)c1ccc(Cl)cc1,-38.8%,
COc1cccc(CNC(=O)c2ccc3c(Cl)c4c(nc3c2)CCCC4)c1,10.5%,
CCC(C)N(c1ccc(/C=C/c2ccnc3ccccc23)cc1)C(C)CC (configuration not stated),3.42%,
Cc1c2cnn(-c3ccccc3)c(=O)c2c(C)n1C(C)C(=O)Nc1ccc(Br)cc1F (configuration not stated),-24.2%,
COc1ccc(-c2nnc(SCC(=O)Nc3ccccc3C)o2)cc1OC,0%,
COCc1nc2ccccc2n1Cc1ccccc1Br,-0.381%,
O=C(OCc1cc(=O)n2nc(C3CC3)sc2n1)c1ccccc1Cl,12%,
O=C(NCc1cccnc1)c1nc(-c2cccs2)no1,-4.18%,
Nc1nc(COC(=O)CCC(=O)c2ccc(Cl)cc2)nc(Nc2ccccc2)n1,0.774%,
CCOC(=O)c1ccc(NC(=O)c2csc3c2CCCCC3)cc1,34.8%,

SMILES,activation,Potency
COc1ccc(N2C(=O)CSC23C(=O)N(Cc2cccc(F)c2)c2ccccc23)cc1Cl (configuration not stated),-50.1%,
CC(=O)Cn1ncc(N2CCOCC2)c(Br)c1=O,0.15%,
O=C(Nc1ccccc1C(F)(F)F)c1nc(S(=O)(=O)Cc2ccccc2F)ncc1Cl,-78.4%,
S=C(NCc1ccco1)Nc1ccc2c(c1)OCCO2,39.2%,
O=C(Nc1ccccc1C(F)(F)F)c1cc(-c2ccc(O)cc2)on1,,11.2 µM (active)
COc1ccccc1CNc1nccn(-c2ccc(F)cc2)c1=O,8.06%,
NS(=O)(=O)c1ccc(NC(=S)NNC(=O)c2cccs2)cc1,0%,
Cc1ccc2nc(-c3cccc(Br)c3)cc(C(=O)Nn3cnnc3)c2c1,,10 µM (active)
CC(C)(C)NC(=O)Cn1nnc(-c2ccccc2Cl)n1,,12.6 µM (active)
CC(C)(C)NC(=O)CSc1nc(-c2ccc(F)cc2)cc(C(F)(F)F)n1,-3.74%,
COc1ccc2c(c1)c(=O)c(C(=O)c1ccccc1)cn2CC(=O)Nc1ccc2c(c1)OCCO2,1.41%,
Fc1cccc(Cl)c1CSc1ccc(-c2ccco2)nn1,,3.55 µM (active)
COC(=O)c1c(NC(=O)CCCOc2ccccc2)sc2c1CCC(C)C2 (configuration not stated),13.8%,
COc1cc(SC)ccc1C(=O)NCCOc1ccccc1Cl,,7.94 µM (active)
CCC(C(=O)Nc1cccc(Cl)c1C)n1nc(-c2ccc(C)cc2)ccc1=O (configuration not stated),-24.6%,
CCNC(=O)c1sccc1-n1cccc1,-2.78%,
COc1cc(OC)cc(-c2nc3nc(C)c(CCC(=O)Nc4ccc(C)cc4)c(C)n3n2)c1,-2.52%,
Cc1cccc(C)c1NC(=O)CNC(=O)Cc1ccc(Br)cc1,-3.53%,
O=C(COc1ccccc1)OCc1cc(=O)n2nc(-c3cccs3)sc2n1,0%,
Cc1ccc(CN(C(=O)c2ccccc2[N+](=O)[O-])c2ccccn2)cc1,0%,
CC(=O)c1ccc(NC(=O)c2cc(-c3cccs3)on2)cc1,67.3%,
CCN1CCN(c2ccc(/C=C/c3ccnc4ccccc34)cc2)CC1,3.84%,

SMILES,activation,Potency
OC(COc1ccc2ccccc2c1)Cn1cncn1 (configuration not stated),3.96%,
O=C(Cc1ccc(F)cc1)N/N=C/c1ccc2c(c1)OCO2,,3.98 µM (active)
OCC(O)C(O)C(O)C(O)C=Nc1ccc(/C=C/c2ccnc3ccccc23)cc1 (configuration not stated),0%,
CNCCCOc1cc2nc(N3CCCN(C)CC3)nc(NC3CCN(C)CC3)c2cc1OC,0.186%,
CCOC(=O)c1cccc(NC(=O)c2cc(S(=O)(=O)N3CCCC(C)C3)cn2C)c1 (configuration not stated),-55.3%,
CC1CCN(Cc2nc(-c3ccc(Cl)cc3)no2)CC1,,8.91 µM (active)
COc1cccc(NC(=O)CSc2cc(=O)n(C)c3ccc(Cl)cc23)c1,13.2%,
CCc1ccc(OCCCn2c(CCCNC(=O)C3CCCCC3)nc3ccccc32)cc1,9.55%,
Cc1ccc(Cl)cc1N1CCN(C(=O)CN2C(=O)COc3ccc(S(=O)(=O)N4CCOCC4)cc32)CC1,-21.5%,
C/C(N)=C(/C#N)C(=O)COC(=O)c1cc(-c2cccc(Br)c2)nc2ccccc12,-68.3%,
COc1ccccc1C(=O)Nn1cnnc1,-5.05%,
C/C(=C\C(=O)c1cccnc1)Nc1ccc(C)c(C)c1,,12.6 µM (active)
Fc1cc(F)c2nc(N3CCOCC3)sc2c1,,12.6 µM (active)
CN(C)Cc1c(O)ccc2c(=O)c(-c3ccccc3Cl)coc12,-3.77%,
Cc1cccc(NC(=O)COc2ccc(Br)cc2C)n1,-19.3%,
O=C(c1cccc(Cl)c1)N1CCN(CCc2ccncc2)CC1,9.44%,
CC(C)Cc1cc(C(=O)NCCc2ccccc2)no1,,5.01 µM (active)
COc1ccc(CCNC(=O)CCCn2c(=O)c3ccccc3n(Cc3ccc(C)cc3)c2=O)cc1OC,4.93%,
O=C1O/C(=C\c2ccc(O)cc2)C(O)=C1c1ccc(O)cc1,13.3%,
